Active and inactive are the calls of the source. Rule for the calls: active = hit-call score of the fitted dose curve at least 0.9, where 1 is the maximum; inactive = score below 0.9.
Tests used:
Conditions in all cases: mRNA level, 48 h; actives raise or lower the signal
[1] = read-out: matrix metalloproteinase-10 (MMP10), MMP10 (gene 4319); test: LTEA_HepaRG_MMP10: Life Technologies and Expression Analysis (LTEA) Assay for matrix metalloproteinase-10 (MMP10) using HepaRG (AID 2283517)
Outline: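 HepaRG, collagen I, ~100,000 cells/well; serum-free induction medium; 48 h exposure, duplicate, 8-pt half-log to 100 uM, 0.5% DMSO. Readout: TaqMan qRT-PCR, normalized to ACTB/GAPDH/POLR2A; bidirectional fit vs DMSO.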

MYC, MYC (gene 4609) = test: LTEA_HepaRG_MYC: Life Technologies and Expression Analysis (LTEA) Assay for MYC using HepaRG (AID 2283518)
Outline: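 Differentiated HepaRG cells exposed 48 h in serum-free induction medium to 8 concentrations (top 100 uM, half-log steps; 0.5% DMSO), duplicate. MYC mRNA measured by Fluidigm qRT-PCR, normalized to ACTB, GAPDH, POLR2A; bidirectional fit versus DMSO.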

[2] = read-out: matrix metalloproteinase-3 (MMP3), MMP3 (gene 4314); test: LTEA_HepaRG_MMP3: Life Technologies and Expression Analysis (LTEA) Assay for matrix metalloproteinase-3 (MMP3) using HepaRG (AID 2283519)
Outline: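 Differentiated human HepaRG cells, plated 48 h on collagen I, were exposed in duplicate for 48 h in serum-free induction medium to eight half-log concentrations up to 100 uM in 0.5% DMSO. MMP3 mRNA was quantified by TaqMan qRT-PCR, normalised to ACTB, GAPDH and POLR2A.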

[3] = read-out: Paternally Expressed 10 (PEG10), PEG10 (gene 23089); test: LTEA_HepaRG_PEG10: Life Technologies and Expression Analysis (LTEA) Assay for Paternally Expressed 10 (PEG10) using HepaRG (AID 2283520)
Outline: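 Differentiated HepaRG cells exposed 48 h in serum-free induction medium to eight half-log concentrations topping at 100 uM, 0.5% DMSO, in duplicate. PEG10 mRNA quantified by TaqMan qRT-PCR, normalized to ACTB, GAPDH and POLR2A; bidirectional fit versus DMSO.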

[4] = read-out: Nuclear factor NF-kappa-B p105 subunit (Homo sapiens) (UniProt P19838); test: LTEA_HepaRG_NFKB1: Life Technologies and Expression Analysis (LTEA) Assay for Nuclear Factor Kappa B Subunit 1 (NFKB1) using HepaRG (AID 2283521)
Outline: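 Differentiated human HepaRG cells in serum-free induction medium with 0.5% DMSO were exposed for 48 h to eight half-log concentrations, top 100 uM, in duplicate. NFKB1 mRNA measured by Fluidigm TaqMan qRT-PCR, normalised to ACTB, GAPDH and POLR2A; bidirectional fit versus DMSO.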

[5] = read-out: Protein phosphatase 2A (PPP2R4), PTPA (gene 5524); test: LTEA_HepaRG_PPP2R4: Life Technologies and Expression Analysis (LTEA) Assay for Protein phosphatase 2A (PPP2R4) using HepaRG (AID 2283522)
Outline: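 Differentiated human HepaRG cells in serum-free induction medium were exposed 48 h to 8 concentrations (top 100 µM, half-log steps, duplicate) in 0.5% DMSO. PPP2R4 mRNA was measured by TaqMan qRT-PCR, normalised to ACTB, GAPDH and POLR2A, and fitted bidirectionally versus DMSO.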

[6] = read-out: Phosphatase and tensin (PTEN), PTEN (gene 5728); test: LTEA_HepaRG_PTEN: Life Technologies and Expression Analysis (LTEA) Assay for Phosphatase and tensin (PTEN) using HepaRG (AID 2283523)
Outline: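 Differentiated human HepaRG cells, plated 48 h then switched to serum-free induction medium, were exposed in duplicate for 48 h to eight half-log concentrations up to 100 uM in 0.5% DMSO. PTEN mRNA measured by TaqMan qRT-PCR, normalized to ACTB/GAPDH/POLR2A, bidirectional fit versus DMSO.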

[7] = read-out: solute carrier (SLC22A1), SLC22A1 (gene 6580); test: LTEA_HepaRG_SLC22A1: Life Technologies and Expression Analysis (LTEA) Assay for solute carrier (SLC22A1) using HepaRG (AID 2283524)
Outline: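 Human HepaRG cells were plated 48 h, switched to serum-free induction medium, then exposed in duplicate for 48 h to 8-point half-log series from 100 uM in 0.5% DMSO. SLC22A1 mRNA measured by qRT-PCR, normalized to ACTB/GAPDH/POLR2A, fitted bidirectionally versus DMSO.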

[8] = read-out: Pyruvate Dehydrogenase Kinase 4 (PDK4), PDK4 (gene 5166); test: LTEA_HepaRG_PDK4: Life Technologies and Expression Analysis (LTEA) Assay for Pyruvate Dehydrogenase Kinase 4 (PDK4) using HepaRG (AID 2283525)
Outline: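 Differentiated human HepaRG cells, pre-cultured 48 h, were exposed in duplicate for 48 h in serum-free induction medium to eight half-log concentrations up to 100 uM in 0.5% DMSO. PDK4 mRNA was quantified by qRT-PCR, normalized to ACTB, GAPDH and POLR2A, bidirectional fitting versus DMSO.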

[9] = read-out: NAD(P)H dehydrogenase [quinone] 1 (NQO1), NQO1 (gene 1728); test: LTEA_HepaRG_NQO1: Life Technologies and Expression Analysis (LTEA) Assay for NAD(P)H dehydrogenase [quinone] 1 (NQO1) using HepaRG (AID 2283526)
Outline: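 Differentiated human HepaRG cells in serum-free induction medium, dosed in duplicate for 48 h at 8 half-log concentrations up to 100 uM in 0.5% DMSO. NQO1 mRNA by qRT-PCR normalized to ACTB, GAPDH, POLR2A; bidirectional fit versus DMSO baseline.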

[10] = read-out: Nuclear factor erythroid 2-related factor 2 (Homo sapiens) (UniProt Q16236); test: LTEA_HepaRG_NFE2L2: Life Technologies and Expression Analysis (LTEA) Assay for Nuclear factor erythroid 2-related factor 2 (NFE2L2) Transcription Factor using HepaRG (AID 2283527)
Outline: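 Differentiated human HepaRG cells in serum-free induction medium were exposed for 48 h to eight concentrations (top 100 uM, half-log dilutions, 0.5% DMSO), in duplicate. NFE2L2 mRNA was quantified by TaqMan qRT-PCR, normalized to ACTB, GAPDH and POLR2A, with bidirectional fitting versus DMSO.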

[11] = read-out: Signal transducer and activator of transcription 3 (Homo sapiens) (UniProt P40763); test: LTEA_HepaRG_STAT3: Life Technologies and Expression Analysis (LTEA) Assay for Signal transducer and activator of transcription (STAT3) using HepaRG (AID 2283529)
Outline: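 Differentiated human HepaRG cells in serum-free induction medium were exposed in duplicate for 48 h to eight half-log concentrations up to 100 uM in 0.5% DMSO. STAT3 mRNA was quantified by TaqMan qRT-PCR, normalized to ACTB, GAPDH and POLR2A, and fitted bidirectionally against DMSO.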

[12] = read-out: solute carrier (SLCO1B1), SLCO1B1 (gene 10599); test: LTEA_HepaRG_SLCO1B1: Life Technologies and Expression Analysis (LTEA) Assay for solute carrier (SLCO1B1) using HepaRG (AID 2283530)
Outline: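 Differentiated human HepaRG cells were exposed for 48 h in serum-free induction medium to eight half-log concentrations, top 100 uM, in 0.5% DMSO. SLCO1B1 mRNA was measured by qRT-PCR, normalized to ACTB, GAPDH and POLR2A, and fitted bidirectionally against DMSO.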

[13] = read-out: sulfotransferase 2A1 (SULT2A1), SULT2A1 (gene 6822); test: LTEA_HepaRG_SULT2A1: Life Technologies and Expression Analysis (LTEA) Assay for sulfotransferase 2A1 (SULT2A1) using HepaRG (AID 2283531)
Outline: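 HepaRG human liver cells, 48 h exposure in serum-free induction medium to 8 half-log concentrations topping at 100 µM (0.5% DMSO), duplicate wells. SULT2A1 mRNA measured by TaqMan qRT-PCR, normalized to ACTB/GAPDH/POLR2A; bidirectional fit against DMSO.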

[14] = read-out: Transforming Growth Factor (TGFA), TGFA (gene 7039); test: LTEA_HepaRG_TGFA: Life Technologies and Expression Analysis (LTEA) Assay for Transforming Growth Factor (TGFA) using HepaRG (AID 2283532)
Outline: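 Differentiated human HepaRG cells, plated 48 h then switched to serum-free induction medium, were exposed in duplicate for 48 h to 8-point half-log series from 100 uM in 0.5% DMSO. TGFA mRNA measured by qRT-PCR, normalized to ACTB/GAPDH/POLR2A, bidirectional fit versus DMSO.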

[15] = read-out: Transforming Growth Factor (TGFB1), TGFB1 (gene 7040); test: LTEA_HepaRG_TGFB1: Life Technologies and Expression Analysis (LTEA) Assay for Transforming Growth Factor (TGFB1) Transporter using HepaRG (AID 2283533)
Outline: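 Differentiated HepaRG cells exposed 48 hr in serum-free induction medium to eight half-log concentrations up to 100 uM (0.5% DMSO), duplicate; TGFB1 mRNA by TaqMan qRT-PCR normalised to ACTB, GAPDH, POLR2A; bidirectional fit against DMSO.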

TIMP1, TIMP1 (gene 7076) = test: LTEA_HepaRG_TIMP1: Life Technologies and Expression Analysis (LTEA) Assay for TIMP1 using HepaRG (AID 2283534);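 note: TaqMan qRT-PCR signal normalized to ACTB GAPDH and POLR2A housekeeping genes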
Outline: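 Differentiated HepaRG cells exposed 48 h in serum-free induction medium, duplicates, eight half-log concentrations from 100 uM in 0.5% DMSO. TIMP1 mRNA by qRT-PCR normalized to ACTB, GAPDH, POLR2A; bidirectional fitting against DMSO.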

[16] = read-out: Tumor necrosis factor receptor 1 (TNFRSF1A), TNFRSF1A (gene 7132); test: LTEA_HepaRG_TNFRSF1A: Life Technologies and Expression Analysis (LTEA) Assay for Tumor necrosis factor receptor 1 (TNFRSF1A) using HepaRG (AID 2283535)
Outline: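 Differentiated HepaRG cells in serum-free induction medium, exposed 48 h in duplicate to 8 half-log concentrations up to 100 uM in 0.5% DMSO. TNFRSF1A mRNA by Fluidigm TaqMan qRT-PCR, normalized to ACTB, GAPDH, POLR2A; bidirectional fit.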

[17] = read-out: succinate dehydrogenase complex iron sulfur subunit B (SDHB), SDHB (gene 6390); test: LTEA_HepaRG_SDHB: Life Technologies and Expression Analysis (LTEA) Assay for succinate dehydrogenase complex iron sulfur subunit B (SDHB) using HepaRG (AID 2283528)
Outline: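 HepaRG cells (~100,000/well, plated 48 h) exposed in duplicate for 48 h in serum-free induction medium to 8-point half-log series from 100 uM in 0.5% DMSO; mRNA by qRT-PCR normalised to ACTB, GAPDH, POLR2A; bidirectional fit versus DMSO.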

[18] = read-out: MicroRNA 122 (MIR122), gene 406906; test: LTEA_HepaRG_MIR122: Life Technologies and Expression Analysis (LTEA) Assay for MicroRNA 122 (MIR122) using HepaRG (AID 2283516); note: the transcript read is the microRNA miR-122
Outline: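 Differentiated human HepaRG cells in serum-free induction medium exposed 48 h to 8 half-log concentrations from 100 uM in 0.5% DMSO, duplicate. MIR122 quantified by Fluidigm TaqMan qRT-PCR, normalised to ACTB, GAPDH, POLR2A; fold change fitted bidirectionally versus DMSO.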

Measured: AC50

Sequence of Nuclear factor NF-kappa-B p105 subunit (Homo sapiens) (P19838 whole entry, looked up): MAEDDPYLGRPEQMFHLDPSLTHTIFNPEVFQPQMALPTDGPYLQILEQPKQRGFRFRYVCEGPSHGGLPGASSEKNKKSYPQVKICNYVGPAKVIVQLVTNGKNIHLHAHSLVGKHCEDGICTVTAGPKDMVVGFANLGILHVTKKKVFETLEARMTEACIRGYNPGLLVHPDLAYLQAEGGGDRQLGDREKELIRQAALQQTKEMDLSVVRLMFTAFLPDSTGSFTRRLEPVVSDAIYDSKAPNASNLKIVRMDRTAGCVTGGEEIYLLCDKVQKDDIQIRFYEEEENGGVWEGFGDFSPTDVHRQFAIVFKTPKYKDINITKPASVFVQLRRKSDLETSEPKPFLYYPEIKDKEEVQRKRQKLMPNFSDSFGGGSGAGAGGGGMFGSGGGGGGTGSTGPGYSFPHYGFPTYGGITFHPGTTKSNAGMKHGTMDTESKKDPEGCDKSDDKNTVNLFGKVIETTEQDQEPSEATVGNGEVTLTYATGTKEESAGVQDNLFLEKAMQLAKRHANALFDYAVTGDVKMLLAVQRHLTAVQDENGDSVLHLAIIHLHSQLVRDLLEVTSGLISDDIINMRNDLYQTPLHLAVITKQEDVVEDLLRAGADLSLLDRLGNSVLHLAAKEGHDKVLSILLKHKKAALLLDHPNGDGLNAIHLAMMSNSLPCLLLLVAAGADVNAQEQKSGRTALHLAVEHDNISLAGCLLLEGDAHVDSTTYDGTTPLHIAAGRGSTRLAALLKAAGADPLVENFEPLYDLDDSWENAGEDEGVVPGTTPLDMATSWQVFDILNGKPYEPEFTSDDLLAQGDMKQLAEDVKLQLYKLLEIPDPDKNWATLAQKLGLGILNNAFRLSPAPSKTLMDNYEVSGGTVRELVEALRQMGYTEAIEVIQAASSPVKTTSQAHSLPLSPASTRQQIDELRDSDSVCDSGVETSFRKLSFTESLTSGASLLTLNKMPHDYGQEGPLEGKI
Sequence of Signal transducer and activator of transcription 3 (Homo sapiens) (P40763 whole entry, looked up): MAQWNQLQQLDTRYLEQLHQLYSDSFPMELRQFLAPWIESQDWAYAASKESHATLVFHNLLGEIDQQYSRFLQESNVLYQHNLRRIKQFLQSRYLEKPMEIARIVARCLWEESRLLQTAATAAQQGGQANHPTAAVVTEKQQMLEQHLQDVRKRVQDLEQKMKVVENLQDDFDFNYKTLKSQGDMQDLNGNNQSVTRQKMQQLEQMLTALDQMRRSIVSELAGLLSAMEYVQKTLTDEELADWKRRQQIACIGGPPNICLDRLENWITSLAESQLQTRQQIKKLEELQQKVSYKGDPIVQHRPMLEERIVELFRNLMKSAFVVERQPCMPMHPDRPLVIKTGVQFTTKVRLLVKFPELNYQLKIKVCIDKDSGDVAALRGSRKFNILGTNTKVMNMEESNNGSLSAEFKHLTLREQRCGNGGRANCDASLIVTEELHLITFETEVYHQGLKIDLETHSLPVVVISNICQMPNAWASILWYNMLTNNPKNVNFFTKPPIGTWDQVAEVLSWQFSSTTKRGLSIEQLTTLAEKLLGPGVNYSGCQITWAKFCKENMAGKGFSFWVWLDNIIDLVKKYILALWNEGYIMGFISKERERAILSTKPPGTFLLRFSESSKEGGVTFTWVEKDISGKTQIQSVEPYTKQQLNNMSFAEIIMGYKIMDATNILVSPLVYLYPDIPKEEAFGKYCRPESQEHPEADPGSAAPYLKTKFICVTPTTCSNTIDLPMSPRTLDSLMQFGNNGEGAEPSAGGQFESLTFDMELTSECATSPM
Sequence of Nuclear factor erythroid 2-related factor 2 (Homo sapiens) (Q16236 whole entry, looked up): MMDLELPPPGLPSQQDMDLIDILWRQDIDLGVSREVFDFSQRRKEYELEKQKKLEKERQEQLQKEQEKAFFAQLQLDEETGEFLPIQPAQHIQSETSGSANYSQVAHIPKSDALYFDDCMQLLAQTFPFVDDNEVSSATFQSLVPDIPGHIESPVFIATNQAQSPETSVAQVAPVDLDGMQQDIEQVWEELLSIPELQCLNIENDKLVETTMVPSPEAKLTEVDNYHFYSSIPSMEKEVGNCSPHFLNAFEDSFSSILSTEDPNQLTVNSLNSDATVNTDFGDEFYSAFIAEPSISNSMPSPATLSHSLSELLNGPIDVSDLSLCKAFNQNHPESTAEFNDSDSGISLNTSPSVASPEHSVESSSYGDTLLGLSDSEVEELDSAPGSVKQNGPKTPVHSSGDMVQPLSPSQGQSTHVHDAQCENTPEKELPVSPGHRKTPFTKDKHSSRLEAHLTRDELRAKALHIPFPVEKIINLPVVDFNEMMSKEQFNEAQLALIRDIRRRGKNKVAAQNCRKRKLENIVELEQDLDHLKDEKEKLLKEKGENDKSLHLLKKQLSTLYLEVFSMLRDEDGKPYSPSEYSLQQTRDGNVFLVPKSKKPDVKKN

CN(C)CCCN1c2ccccc2Sc2ccc(Cl)cc21
active: [1] 85.1 µM | MYC, MYC (gene 4609) 87.5 µM | [3] 18.2 µM | [4] 78.4 µM | [6] 78 µM | [7] 79.4 µM | [9] 83.9 µM | [10] 82.4 µM | [13] 82.7 µM | [15] 12.5 µM
inactive: [2] | [5] | [8] | [11] | [12] | [14] | TIMP1, TIMP1 (gene 7076) | [16]

CC(=O)O[C@]1(C(C)=O)CC[C@H]2[C@@H]3C=C(Cl)C4=CC(=O)[C@@H]5C[C@@H]5[C@]4(C)[C@H]3CC[C@@]21C
active: MYC, MYC (gene 4609) 9.92 µM | [7] 50 µM | [10] 81.2 µM | [11] 50 µM | [12] 76.8 µM | [13] 50 µM
inactive: [1] | [2] | [3] | [4] | [5] | [6] | [8] | [9] | [17] | [14] | TIMP1, TIMP1 (gene 7076) | [16]

CC(C)(C)c1ccccc1
inactive: [18] | [1] | MYC, MYC (gene 4609) | [2] | [3] | [5] | [6] | [7] | [8] | [9] | [17] | [11] | [12] | [13] | [14] | [15] | TIMP1, TIMP1 (gene 7076) | [16]

CC(C)c1cccc(C(C)C)c1NC(=O)NS(=O)(=O)c1cc(C(C)(C)O)co1
inactive: [18] | [1] | MYC, MYC (gene 4609) | [2] | [3] | [5] | [6] | [7] | [8] | [9] | [17] | [11] | [12] | [13] | [14] | [15] | TIMP1, TIMP1 (gene 7076) | [16]

CC(=O)O
inactive: [18] | [1] | MYC, MYC (gene 4609) | [2] | [3] | [5] | [6] | [7] | [8] | [9] | [10] | [17] | [11] | [12] | [13] | [14] | [15] | TIMP1, TIMP1 (gene 7076) | [16]

O=C(NS(=O)(=O)/C=C/c1cccs1)c1ccc(F)cc1Br
active: [3] 50 µM
inactive: [18] | [1] | MYC, MYC (gene 4609) | [2] | [5] | [6] | [7] | [8] | [9] | [10] | [17] | [11] | [12] | [13] | [14] | [15] | TIMP1, TIMP1 (gene 7076) | [16]

CN(C)C(=O)NC1(c2ccccc2)CCN(CCC[C@]2(c3ccc(Cl)c(Cl)c3)CCCN(C(=O)c3ccccc3)C2)CC1
inactive: [18] | [6] | [17] | [11] | [14] | TIMP1, TIMP1 (gene 7076) | [16]
active: [1] 19.4 µM | [2] 18.2 µM | [3] 12.5 µM | [4] 21.3 µM | [5] 21.2 µM | [7] 23.8 µM | [8] 19.2 µM | [9] 21.7 µM | [12] 19.5 µM | [13] 19.4 µM | [15] 9.26 µM
